According to article PMC4336329 (PLoS ONE, 2015):
Among all 310,000 compounds or so, about 2,200 (0.71%) showed an effect of 50% or more. Effects have a minus sign here. This is one part of a sample in which strong results are shown more often than they occur.

biological target: human ether-à-go-go-related gene (hERG) potassium channel (human, UniProt Q12809); test: primary screen, population patch clamp on CHO cells stably expressing hERG; higher = less effect of the substance
Sequence (Q12809 whole entry, looked up): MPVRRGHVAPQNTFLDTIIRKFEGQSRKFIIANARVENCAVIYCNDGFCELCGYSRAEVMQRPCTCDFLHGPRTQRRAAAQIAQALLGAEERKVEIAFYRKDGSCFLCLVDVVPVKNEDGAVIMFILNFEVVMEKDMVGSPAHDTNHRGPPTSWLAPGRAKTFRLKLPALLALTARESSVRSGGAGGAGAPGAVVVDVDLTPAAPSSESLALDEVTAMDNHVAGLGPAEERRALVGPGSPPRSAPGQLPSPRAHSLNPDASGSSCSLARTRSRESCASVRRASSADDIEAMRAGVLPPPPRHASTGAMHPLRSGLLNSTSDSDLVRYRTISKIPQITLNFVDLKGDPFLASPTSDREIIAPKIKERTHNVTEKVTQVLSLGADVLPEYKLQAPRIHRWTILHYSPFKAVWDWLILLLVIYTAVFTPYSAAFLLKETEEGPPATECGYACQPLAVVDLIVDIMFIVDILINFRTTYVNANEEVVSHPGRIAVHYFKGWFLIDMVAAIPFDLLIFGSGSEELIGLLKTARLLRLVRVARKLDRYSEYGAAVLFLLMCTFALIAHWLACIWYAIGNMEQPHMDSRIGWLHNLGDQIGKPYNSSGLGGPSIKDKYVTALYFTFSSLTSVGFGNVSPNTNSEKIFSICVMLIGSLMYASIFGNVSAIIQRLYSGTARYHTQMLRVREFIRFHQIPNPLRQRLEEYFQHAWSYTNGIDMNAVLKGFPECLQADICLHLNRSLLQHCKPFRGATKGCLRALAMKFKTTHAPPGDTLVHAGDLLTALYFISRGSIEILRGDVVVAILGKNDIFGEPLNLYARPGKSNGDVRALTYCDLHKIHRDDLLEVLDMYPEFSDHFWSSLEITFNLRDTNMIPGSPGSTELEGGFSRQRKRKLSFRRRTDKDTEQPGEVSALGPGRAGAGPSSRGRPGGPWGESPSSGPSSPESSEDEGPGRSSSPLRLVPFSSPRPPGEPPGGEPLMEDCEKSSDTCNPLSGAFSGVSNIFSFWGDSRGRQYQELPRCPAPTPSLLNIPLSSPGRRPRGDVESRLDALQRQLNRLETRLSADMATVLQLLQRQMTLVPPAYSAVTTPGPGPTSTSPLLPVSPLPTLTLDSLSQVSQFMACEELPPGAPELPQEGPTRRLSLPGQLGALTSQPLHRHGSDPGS

Structure (SMILES)	hERG current change (%, negative = inhibition) at 1uM [%]
O=C1N(Cc2cccnc2)C[C@@H]2C[C@@H](c3cccc(OC4CCCC4)c3)N3CCC[C@@]123	-53.3
CCOc1ccccc1NC(=O)C(c1ccccc1)N1CCN(CC(=O)N2CCOCC2)CC1 (centres unmarked)	-79.7
O=C(c1ccc(OC2CCN(Cc3ccc(C(F)(F)F)cc3)CC2)cc1)N1CCCCC1	6.84
O=S(=O)(c1ccccc1)c1nc(-c2ccco2)oc1N1CCCCCC1	11.4
O=C(N/C(=C\c1ccccc1)C(=O)N1CCCCCC1)c1ccccc1	21.1
O=C(c1ccc2c(c1)OCO2)C1CCCN(Cc2ccccc2OC(F)F)C1 (centres unmarked)	-16.9
OCCC1CN(CC(c2ccccc2)c2ccccc2)CCN1C1CCCC1 (centres unmarked)	-74.5
Cc1c2ccccc2nc2c(F)c(N(C)C)c(F)c(F)c12	19.7
Cc1ccc(S(=O)(=O)NC(C)C(=O)NC2CCCCCC2)cc1 (centres unmarked)	-2.05
COc1ccc(OC)c(CN2CCC(N3CCC(C(=O)NC4CC4)CC3)CC2)c1	4.7
O=c1c2ccccc2nnn1CSc1nnc2ccccn12	6.78
CCOc1ccccc1-n1c(SCC(=O)NC(C)CC)nnc1-c1ccoc1C (centres unmarked)	-2.44
COc1ccccc1C(=O)Nc1nnc(-c2ccco2)s1	13.9
CCCN1CCN(C(=O)c2oc3ccccc3c2NC(=O)COc2ccc(OC)cc2)CC1	-46.3
COCCn1nnnc1C(c1ccc(OC)c(OC)c1)N1CCN(c2nc3ccccc3s2)CC1 (centres unmarked)	2.83
CCOC(=O)C1C(=O)CC(C)(O)C(C(=O)OCC)C1c1ccc(OC)cc1 (centres unmarked)	-0.912
O=C(NC1CCCN(C2Cc3ccccc3C2)C1)c1ccc(F)cc1Cl (centres unmarked)	-72.9
OCC1(CCOc2ccccc2)CCN(Cc2cc(Cl)ccc2O)CC1	-0.875
O=C(NCCNC(=O)c1ccc(Cl)cc1Cl)c1cnccn1	6.54
Cc1ccc(NC(=O)C(c2ccccc2)N2CCN(CC(=O)NC3CC3)CC2)cc1Cl (centres unmarked)	-2.31
O=C(CSc1n[nH]c(=O)n1Cc1ccco1)Nc1ccccc1Cl	6.62
COc1ccc2nc(C)cc(Nc3ccc(N4CCOCC4)cc3)c2c1.Cl	-25.1

Structure (SMILES)	hERG current change (%, negative = inhibition) at 1uM [%]
O=C(CN1C(=O)CCC1=O)Nc1nc(-c2nc3ccccc3s2)cs1	-4.37
CN1CCc2c1nc1ccccc1c2N.O=C(O)c1cc([N+](=O)[O-])ccc1Cl	7.96
C/C(=N\OC(=O)c1ccc(Cl)cc1)c1nccs1	9.4
COc1ccc(C)cc1NC(=O)COC(=O)C1CCN(C(=O)c2ccc(Cl)cc2)CC1	-57.7
CCN1CCN(c2ncnc3sc(C(=O)Nc4ccccc4F)c(C)c23)CC1	-50.9
c1ccc(CN2CCN(Cc3c[nH]c4ccccc34)CC2)cc1	15.3
Cn1c(SCC(=O)Nc2ccc(F)cc2)nnc1-c1cccnc1	-2.78
CCOC(=O)c1[nH]c2ccc(Br)cc2c1NC(=O)CCN1CCCC(C)C1 (centres unmarked)	-66.8
O=C(CSc1nc2c(sc3ccccc32)c(=O)n1CCCN1CCCC1)NCc1ccccc1	-67.9
CC(C)Oc1cccc(C(=O)C2CCCN(Cc3cccn3-c3ccccn3)C2)c1 (centres unmarked)	-81.7
O=C(c1ccc2c(c1)ncn2C1CCCCC1)N1CCC2(CC1)OCCO2	0.618
CCc1ccc(NC(=S)N(CCN2CCCCC2)Cc2ccco2)cc1	-34.7
CCOc1ccc(CN2CCN(CC3CC3)CC2CCO)cc1 (centres unmarked)	-20.7
COCCCn1c(C(=O)N2CCOCC2)cc2c(=O)n3cccc(C)c3nc21	1.75
N#Cc1ccc(OCC(O)CN2CCN(CC(O)COc3ccc(C#N)cc3)CC2)cc1 (centres unmarked)	-91.3
CCn1ccnc1CN1CCCC(CO)(Cc2cccc(OC)c2)C1 (centres unmarked)	-1.48
CN(C(=O)c1ccc(OC2CCN(S(=O)(=O)N(C)C)CC2)cc1)C1CCCCC1	-1.59
O=C1NC(c2ccc3c(c2)OCO3)Oc2ccccc21 (centres unmarked)	7.7
Cc1ccc(S(=O)(=O)c2cc3c(=O)n4cccc(C)c4nc3n(CC3CCCO3)c2=N)cc1C (centres unmarked)	12.9
Cc1ccc(C(O)CN2C3=NCCCN3c3ccccc32)cc1.Cl (centres unmarked)	-51.4
O=C(Nc1ccccc1)c1nccn1Cc1ccc(F)cc1	11.3
CCN1C(=O)N(CC)C2NC(=S)NC21 (centres unmarked)	7.44
